Measured values reported in PubChem BioAssay (NCATS).
Results filed as inconclusive are left out. Entries that show only a call come without a potency. Unmarked numbers belong to inactive results. The source made the active and inactive calls. The call rests on the fitted dose curve; in most records, active means well fitted inhibition curve with a large enough effect; inconclusive means small, poorly fitted or top-dose-only effect; inactive means flat fitted curve, though single readings scatter.

Assays:
[1] = target: Glutathione peroxidase 1 (Homo sapiens) (UniProt P07203); assay: Primary qHTS Assay for Inhibitors of Recombinant Selenoprotein Glutathione Peroxidase 1 (GPX1) (AID 1845191)
Glutathione peroxidase 1 (Homo sapiens), sequence (P07203 whole entry, looked up): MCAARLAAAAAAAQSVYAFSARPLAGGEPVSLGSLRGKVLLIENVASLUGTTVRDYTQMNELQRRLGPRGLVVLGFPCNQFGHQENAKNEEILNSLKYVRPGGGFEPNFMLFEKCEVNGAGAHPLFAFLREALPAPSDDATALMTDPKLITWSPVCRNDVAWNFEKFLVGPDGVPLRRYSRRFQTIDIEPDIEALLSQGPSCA
In short: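 NADPH consumption tracked by fluorescence at 340/450 nm between t=0 and t=15 min, room temperature. Final mix: 10 nM GPX1, 100 nM glutathione reductase, 1 mM GSH, 0.5 mM NADPH, 0.5 mM cumene hydroperoxide, 0.01% BSA; 30 min compound–enzyme preincubation.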

[2] = target: Phospholipid hydroperoxide glutathione peroxidase GPX4 (Homo sapiens) (UniProt P36969); assay: Primary qHTS Assay for Inhibitors of Recombinant Selenoprotein Glutathione Peroxidase 4 (GPX4) (AID 1845192); further: potency means the concentration at half of the fitted maximal effect
Phospholipid hydroperoxide glutathione peroxidase GPX4 (Homo sapiens), sequence (P36969 whole entry, looked up): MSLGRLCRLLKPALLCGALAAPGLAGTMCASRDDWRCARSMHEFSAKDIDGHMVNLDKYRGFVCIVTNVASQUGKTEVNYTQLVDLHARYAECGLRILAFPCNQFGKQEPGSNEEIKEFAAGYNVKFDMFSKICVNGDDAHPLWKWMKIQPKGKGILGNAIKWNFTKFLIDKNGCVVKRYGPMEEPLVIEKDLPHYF
In short: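 NADPH consumption followed by fluorescence at 340/450 nm, t=0 and after 15 min at room temperature. Reaction started with cumene hydroperoxide (0.5 mM final) after 30 min compound–GPX4 preincubation; final 200 nM GPX4, 100 nM GR, 1 mM GSH, 0.5 mM NADPH.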
Further: nearly all actives have a fitted effect of over 65% in size.

CC(C)CCC[C@@H](C)[C@H]1CC[C@H]2[C@@H]3CC=C4C[C@@H](O)CC[C@]4(C)[C@@H]3CC[C@]12C
Potency [1]: inactive
Potency [2]: inactive

CCCCC[C@@H](O)CC[C@H]1[C@@H]2Cc3cccc(OCC(=O)O)c3C[C@@H]2C[C@@H]1O
Potency [1]: inactive
Potency [2]: inactive

O=[N+]([O-])c1ccc(/C=C/c2cccc(CO)n2)o1
Potency [1]: inactive
Potency [2]: inactive

O=C(O)C(O)C(O)C(=O)O (stereo unspecified)
Potency [1]: inactive
Potency [2]: inactive

CSCCNc1nc(SCCC(F)(F)F)nc2c1ncn2[C@@H]1O[C@H](COP(=O)(O)OP(=O)(O)C(Cl)(Cl)P(=O)(O)O)[C@@H](O)[C@H]1O
Potency [1]: inactive
Potency [2]: inactive

CCCCCC(O)/C=C/[C@@H]1C(CCCCCCC(=O)O)C(=O)C[C@@H]1O (stereo partly specified)
Potency [1]: inactive
Potency [2]: inactive

COc1ccc(CC(C)(C)NC[C@H](O)c2cc(O)cc3c2OCC(=O)N3)cc1
Potency [1]: inactive
Potency [2]: inactive

O=C(OC1C[C@@H]2CC3C[C@@H](C1)N2CC3=O)c1c[nH]c2ccccc12 (stereo partly specified)
Potency [1]: inactive
Potency [2]: inactive

CCNC(=O)CCC/C=C\C[C@@H]1[C@@H](/C=C/[C@@H](O)CCc2ccccc2)[C@H](O)C[C@@H]1O
Potency [1]: inactive
Potency [2]: inactive

OCC1OC(c2ccc(Cl)c(Cc3ccc(OC4CCOC4)cc3)c2)C(O)C(O)C1O (stereo unspecified)
Potency [1]: inactive
Potency [2]: inactive

COc1cc(/C=C\C(=O)N2CCN(CC(=O)N3CCCC3)CC2)cc(OC)c1OC
Potency [1]: inactive
Potency [2]: inactive

CCCCCCCCCCCCCCCCCC(=O)NCCCC[C@H](NC(=O)CC[C@@H](NC(=O)[C@H](C)NC(=O)[C@@H](C)O[C@H]1[C@H](O)[C@@H](CO)OC(O)[C@@H]1NC(C)=O)C(N)=O)C(=O)O (stereo partly specified)
Potency [1]: inactive
Potency [2]: inactive

CC[C@H]1OC(=O)[C@H](C)[C@@H](O[C@H]2C[C@@](C)(OC)[C@@H](O)[C@H](C)O2)[C@H](C)[C@@H](O[C@@H]2O[C@H](C)C[C@H](N(C)C)[C@H]2O)C(C)(O)C[C@@H](C)/C(=N\OCOCCOC)[C@H](C)[C@@H](O)[C@]1(C)O (stereo partly specified)
Potency [1]: inactive
Potency [2]: inactive

CCC(=O)O[C@@H]1[C@@H](C)O[C@@H](O[C@H]2[C@H](N(C)C)[C@@H](O)[C@H](O[C@H]3[C@@H](CC=O)C[C@@H](C)[C@@H](OC(C)=O)/C=C/C=C/C[C@@H](C)OC(=O)C[C@@H](OC(=O)CC)[C@@H]3OC)O[C@@H]2C)C[C@]1(C)OC(C)=O
Potency [1]: inactive
Potency [2]: inactive

CN1C2CC[C@@H]1CC(OC(=O)[C@H](CO)c1ccccc1)C2 (stereo partly specified)
Potency [1]: inactive
Potency [2]: inactive

CCN(CC)CCS(=O)(=O)[C@@H]1CCN2C(=O)c3coc(n3)CC(=O)C[C@H](O)/C=C(C)/C=C/CNC(=O)/C=C/[C@@H](C)[C@@H](C(C)C)OC(=O)[C@@H]12
Potency [1]: inactive
Potency [2]: 6.31 µM (active)

COc1cc(N)cn[n+]1-c1ccccc1
Potency [1]: inactive
Potency [2]: inactive

CCCCCCCCCC(=O)OCCN1CCN(CCCN2c3ccccc3Sc3ccc(C(F)(F)F)cc32)CC1
Potency [1]: inactive
Potency [2]: inactive

[Mn].[O]=[Mn][OH].[O]=[Mn][OH]
Potency [1]: inactive
Potency [2]: inactive

Cc1ncc([N+](=O)[O-])n1CCOC(=O)c1ccccc1
Potency [1]: inactive
Potency [2]: inactive

CC(=O)OC1CC(OC2C(O)CC(OC3C(O)CC(OC4CCC5(C)C(CCC6C5CCC5(C)C(C7=CC(=O)OC7)CCC65O)C4)OC3C)OC2C)OC(C)C1O (stereo unspecified)
Potency [1]: inactive
Potency [2]: inactive

[2H]N[C@@H](Cc1ccccc1)C(=O)N1CCC[C@H]1C(=O)N[C@@H](CCCNC(=N)N)C(=O)N1CCC[C@H]1C(=O)NCC(=O)NCC(=O)NCC(=O)NCC(=O)N[C@@H](CC(N)=O)C(=O)NCC(=O)N[C@@H](CC(=O)O)C(=O)N[C@@H](Cc1ccccc1)C(=O)N[C@@H](CCC(=O)O)C(=O)N[C@@H](CCC(=O)O)C(=O)N[C@H](C(=O)N1CCC[C@H]1C(=O)N[C@@H](CCC(=O)O)C(=O)N[C@@H](CCC(=O)O)C(=O)N[C@@H](Cc1ccc(O)cc1)C(=O)N[C@@H](CC(C)C)C(=O)O)[C@@H](C)CC
outcome [1]: inactive [at 9.52 µM]
outcome [2]: inactive [at 9.73 µM]

CC1(C)S[C@@H]2[C@H](NC(=O)[C@H](NC(=O)N3CCNC3=O)c3ccccc3)C(=O)N2C1C(=O)O (stereo partly specified)
Potency [1]: inactive
Potency [2]: inactive

N#Cc1c(N2C[C@@H]3NCCO[C@H]3C2)c(F)cc2c(=O)c(C(=O)O)cn(C3CC3)c12
Potency [1]: inactive
Potency [2]: inactive

CC(C)C(=O)OCC(=O)[C@@]12OC(C3CCCCC3)O[C@@H]1C[C@H]1[C@@H]3CCC4=CC(=O)C=C[C@]4(C)[C@H]3[C@@H](O)C[C@@]12C (stereo partly specified)
Potency [1]: inactive
Potency [2]: inactive

CCCCCCCCCCCCCCCCCCCCCCCCCCCCO
outcome [1]: inactive [at 0.4 µM]
outcome [2]: inactive [at 0.409 µM]

CCCCC(C)(O)CC=C[C@H]1[C@H](O)CC(=O)[C@H]1CCCCCCC(=O)OC (stereo partly specified)
Potency [1]: inactive
Potency [2]: inactive

C=CC1(C)CC(=O)C2(O)C(C)(O1)C(OC(C)=O)C(OC(=O)CCN(C)C)C1C(C)(C)CCC(O)C12C (stereo unspecified)
Potency [1]: inactive
Potency [2]: inactive
